The results in this text go back to PubChem BioAssay (EPA / NIEHS).

Inconclusive results are not listed. Where a structure was tested more than once in an assay, its records may differ in their call. The source made the active and inactive calls. How the source made its calls, unless noted: active means hit-call score of the fitted dose curve at least 0.9, where 1 is the maximum; inactive means score below 0.9.

Read-out in experiment [1]: NAD(P)H dehydrogenase [quinone] 1 (NQO1), NQO1 (gene 1728)
Nature of the experiment: LTEA_HepaRG_NQO1: Life Technologies and Expression Analysis (LTEA) Assay for NAD(P)H dehydrogenase [quinone] 1 (NQO1) using HepaRG (AID 2283526). The following applies: mRNA level, 48 h; actives raise or lower the signal. In short, it runs like this:
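qRT-PCR read-out (Fluidigm TaqMan), normalized to three housekeeping genes, after 48 h chemical exposure of HepaRG cells. Concentrations: eight points, top 100 uM, half-log steps, 0.5% DMSO vehicle. Gain or loss of signal fitted relative to DMSO.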

Read-out in experiment [2]: Nuclear factor erythroid 2-related factor 2 (Homo sapiens) (UniProt Q16236)
Briefly: LTEA_HepaRG_NFE2L2: Life Technologies and Expression Analysis (LTEA) Assay for Nuclear factor erythroid 2-related factor 2 (NFE2L2) Transcription Factor using HepaRG (AID 2283527). The following applies: mRNA level, 48 h; actives raise or lower the signal. In short, it runs like this: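 Human liver HepaRG line treated in duplicate for 48 h with an eight-point series topping at 100 uM. Gene expression of NFE2L2 by qRT-PCR, bidirectionally fitted against the vehicle control.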

Read-out in experiment [3]: succinate dehydrogenase complex iron sulfur subunit B (SDHB), SDHB (gene 6390)
Briefly: LTEA_HepaRG_SDHB: Life Technologies and Expression Analysis (LTEA) Assay for succinate dehydrogenase complex iron sulfur subunit B (SDHB) using HepaRG (AID 2283528). The following applies: mRNA level, 48 h; actives raise or lower the signal. In short, it runs like this: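 SDHB transcript level read by TaqMan qRT-PCR, housekeeping-normalised (ACTB, GAPDH, POLR2A), after 48 h chemical treatment of plated HepaRG cells; eight concentrations top 100 uM, half-log steps, 0.5% DMSO, duplicates; fitted both directions against DMSO.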

Read-out in experiment [4]: Signal transducer and activator of transcription 3 (Homo sapiens) (UniProt P40763)
Nature of the experiment: LTEA_HepaRG_STAT3: Life Technologies and Expression Analysis (LTEA) Assay for Signal transducer and activator of transcription (STAT3) using HepaRG (AID 2283529). The following applies: mRNA level, 48 h; actives raise or lower the signal. The method in brief: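 In this transcriptional endpoint, HepaRG cultures receive test chemicals at up to 100 uM for 48 h, tested in duplicate. STAT3 mRNA is normalized to ACTB, GAPDH and POLR2A.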

Read-out in experiment [5]: sulfotransferase 2A1 (SULT2A1), SULT2A1 (gene 6822)
Briefly: LTEA_HepaRG_SULT2A1: Life Technologies and Expression Analysis (LTEA) Assay for sulfotransferase 2A1 (SULT2A1) using HepaRG (AID 2283531). The following applies: mRNA level, 48 h; actives raise or lower the signal. The method in brief: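 HepaRG, 48 h chemical exposure, 8-pt half-log curve from 100 uM in 0.5% DMSO, duplicates. Readout: TaqMan qRT-PCR of SULT2A1 mRNA, housekeeping-normalized. Bidirectional fit vs DMSO baseline.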

Read-out in experiment [6]: Transforming Growth Factor (TGFA), TGFA (gene 7039)
Nature of the experiment: LTEA_HepaRG_TGFA: Life Technologies and Expression Analysis (LTEA) Assay for Transforming Growth Factor (TGFA) using HepaRG (AID 2283532). As to conditions: mRNA level, 48 h; actives raise or lower the signal. The method in brief: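 Gene expression of TGFA was quantified by qRT-PCR after human HepaRG cells were treated for 48 h with test chemicals (eight concentrations, highest 100 uM, 0.5% DMSO). Activity in either direction was fitted relative to DMSO.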

Read-out in experiment [7]: Transforming Growth Factor (TGFB1), TGFB1 (gene 7040)
Briefly: LTEA_HepaRG_TGFB1: Life Technologies and Expression Analysis (LTEA) Assay for Transforming Growth Factor (TGFB1) Transporter using HepaRG (AID 2283533). As to conditions: mRNA level, 48 h; actives raise or lower the signal. The method in brief: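 qRT-PCR readout of TGFB1 transcript in HepaRG lysates, normalized to three housekeeping genes; gain or loss of signal fitted relative to 0.5% DMSO vehicle. Exposure: 48 h, 8-point curve from 100 uM, duplicate wells.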

Read-out in a further experiment: TIMP1, TIMP1 (gene 7076)
Briefly: LTEA_HepaRG_TIMP1: Life Technologies and Expression Analysis (LTEA) Assay for TIMP1 using HepaRG (AID 2283534). The following applies: mRNA level, 48 h; actives raise or lower the signal. The method in brief:
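HepaRG, 48 h exposure, 8-pt half-log series from 100 uM in 0.5% DMSO, duplicates; TIMP1 transcript by Fluidigm qRT-PCR, housekeeping-normalized; bidirectional curve fit vs DMSO baseline.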

Read-out in experiment [8]: Thyroid Hormone Responsive (THRSP), THRSP (gene 7069)
Briefly: LTEA_HepaRG_THRSP: Life Technologies and Expression Analysis (LTEA) Assay for Thyroid Hormone Responsive (THRSP) using HepaRG (AID 2283536). The following applies: mRNA level, 48 h; actives raise or lower the signal. The method in brief: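 Cell model: human HepaRG, approx. 100,000 cells/well, 0.5% DMSO vehicle. Exposure lasts 48 h; phenobarbital 1 mM serves as induction positive control. Gene expression is measured by qRT-PCR against three endogenous control genes.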

Read-out in experiment [9]: Cellular tumor antigen p53 (Homo sapiens) (UniProt P04637)
Briefly: LTEA_HepaRG_TP53: Life Technologies and Expression Analysis (LTEA) Assay for Tumor Protein P53 (TP53) using HepaRG (AID 2283537). As to conditions: mRNA level, 48 h; actives raise or lower the signal. In short, it runs like this:
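TP53 transcript measured by qRT-PCR, normalized to three housekeeping genes, after 48 h treatment of human HepaRG cultures with chemicals from 100 uM downward in half-log steps (0.5% DMSO vehicle, serum-free induction medium). Up- or down-regulation fitted against DMSO.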

Read-out in experiment [10]: UDP glucuronosyltransferase (UGT1A1), UGT1A1 (gene 54658)
Briefly: LTEA_HepaRG_UGT1A1: Life Technologies and Expression Analysis (LTEA) Assay for UDP glucuronosyltransferase (UGT1A1) using HepaRG (AID 2283538). The following applies: mRNA level, 48 h; actives raise or lower the signal. In short, it runs like this:
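HepaRG, 48 h chemical exposure (top 100 uM, half-log 8-pt, 0.5% DMSO vehicle), duplicate wells; qRT-PCR (TaqMan, Fluidigm array) for UGT1A1 mRNA, housekeeping-normalized; bidirectional curve fit vs DMSO baseline.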

Read-out in experiment [11]: UDP glucuronosyltransferase (UGT1A6), UGT1A6 (gene 54578)
Briefly: LTEA_HepaRG_UGT1A6: Life Technologies and Expression Analysis (LTEA) Assay for UDP glucuronosyltransferase (UGT1A6) using HepaRG (AID 2283539). As to conditions: mRNA level, 48 h; actives raise or lower the signal. The method in brief: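 qRT-PCR readout of UGT1A6 mRNA (normalized to ACTB/GAPDH/POLR2A) in differentiated HepaRG cells after 48 h chemical exposure; 8 concentrations, top 100 uM, half-log steps, 0.5% DMSO. Bidirectional curve fit relative to DMSO baseline.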

Read-out in experiment [12]: X-box binding protein 1 (XBP1), XBP1 (gene 7494)
Nature of the experiment: LTEA_HepaRG_XBP1: Life Technologies and Expression Analysis (LTEA) Assay for X-box binding protein 1 (XBP1) using HepaRG (AID 2283540). The following applies: mRNA level, 48 h; actives raise or lower the signal. In short, it runs like this: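 HepaRG, 48 h exposure, 8-pt half-log CRC top 100 uM, 0.5% DMSO vehicle, duplicates. Readout: TaqMan qRT-PCR of XBP1 mRNA, housekeeping-normalised (ACTB/GAPDH/POLR2A); bidirectional fit vs DMSO baseline.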

A short description of experiment [13]: LTEA_HepaRG_LDH_cytotoxicity: Cytotoxicity Assessment in the Life Technologies and Expression Analysis (LTEA) Assay (AID 2283563; active means hit-call score of the fitted dose curve at least 0.9, where 1 is the maximum). In short, it runs like this:
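HepaRG (human liver line), 48 h exposure, 8-pt half-log series from 100 uM, 0.5% DMSO vehicle, duplicates. Read-out: LDH in spent medium. Positive-direction fit vs DMSO baseline.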

Experiment [14] in a line: TOX21_p53_BLA_p2_viability: Viability Assessment in the Tox21 HCT-116 p53 Agonism Beta-lactamase Assay, Phase 2 (AID 2283591; active means hit-call score of the fitted dose curve at least 0.9, where 1 is the maximum;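 further: actives lower the ATP signal meaning cytotoxicity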). In short, it runs like this: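 HCT-116 p53-bla cells (4000/well) rested 5 h at 37C, then received compounds in DMSO (217-fold dilution) for 16 h at 37C, 5% CO2. After the CCF4 read, CellTiter-Glo was added; ATP luminescence was read after 30 min at room temperature.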

Experiment [15] has as its target Cellular tumor antigen p53 (Homo sapiens) (UniProt P04637). Nature of the experiment: TOX21_p53_BLA_p2_ratio: Tox21 HCT-116 p53 Agonism Beta-lactamase Assay, Ratio, Phase 2 (AID 2283592; active means hit-call score of the fitted dose curve at least 0.9, where 1 is the maximum). The method in brief:
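Readout: blue/green (460/530 nm) FRET emission ratio after 2 h CCF4-AM loading at room temperature, excitation 405 nm. HCT116 p53 bla cells, 16 h compound exposure at 37C, 5% CO2; agonist direction fitted against DMSO baseline.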

The nature of experiment [16]: TOX21_p53_BLA_p3_viability: Viability Assessment in the Tox21 HCT-116 p53 Agonism Beta-lactamase Assay, Phase 3 (AID 2283593; active means hit-call score of the fitted dose curve at least 0.9, where 1 is the maximum;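 further: cells exposed to compound for 16 h before reading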). The method in brief:
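HCT-116 cells (4000/well) rested 5 h at 37C, then got DMSO compounds by pin tool (217-fold dilution) for 16 h at 37C, 5% CO2. After the bla read, CellTiter-Glo was added and luminescence read at 30 min, room temperature.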

Read-out in experiment [17]: Tumor necrosis factor receptor 1 (TNFRSF1A), TNFRSF1A (gene 7132)
Briefly: LTEA_HepaRG_TNFRSF1A: Life Technologies and Expression Analysis (LTEA) Assay for Tumor necrosis factor receptor 1 (TNFRSF1A) using HepaRG (AID 2283535). As to conditions: mRNA level, 48 h; actives raise or lower the signal. The method in brief: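 HepaRG, 48 h plating then 48 h chemical exposure, serum-free induction media; 8-pt CRC from 100 uM, half-log, 0.5% DMSO vehicle, duplicates. Readout: TaqMan qRT-PCR (Fluidigm), housekeeping-gene normalized; bidirectional fit vs DMSO.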

Cellular tumor antigen p53 (Homo sapiens), sequence (P04637 whole entry, looked up): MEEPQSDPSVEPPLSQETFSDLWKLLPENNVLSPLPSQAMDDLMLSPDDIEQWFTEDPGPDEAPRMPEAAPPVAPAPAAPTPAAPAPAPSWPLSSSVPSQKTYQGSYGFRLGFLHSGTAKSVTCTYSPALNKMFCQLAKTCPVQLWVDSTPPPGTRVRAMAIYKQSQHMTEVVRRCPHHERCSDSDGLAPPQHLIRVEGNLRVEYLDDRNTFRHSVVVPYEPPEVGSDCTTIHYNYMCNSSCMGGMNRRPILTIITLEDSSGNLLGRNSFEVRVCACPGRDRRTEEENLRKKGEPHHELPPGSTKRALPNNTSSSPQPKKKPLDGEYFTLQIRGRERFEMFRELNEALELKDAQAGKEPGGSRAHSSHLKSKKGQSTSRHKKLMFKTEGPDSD
Signal transducer and activator of transcription 3 (Homo sapiens), sequence (P40763 whole entry, looked up): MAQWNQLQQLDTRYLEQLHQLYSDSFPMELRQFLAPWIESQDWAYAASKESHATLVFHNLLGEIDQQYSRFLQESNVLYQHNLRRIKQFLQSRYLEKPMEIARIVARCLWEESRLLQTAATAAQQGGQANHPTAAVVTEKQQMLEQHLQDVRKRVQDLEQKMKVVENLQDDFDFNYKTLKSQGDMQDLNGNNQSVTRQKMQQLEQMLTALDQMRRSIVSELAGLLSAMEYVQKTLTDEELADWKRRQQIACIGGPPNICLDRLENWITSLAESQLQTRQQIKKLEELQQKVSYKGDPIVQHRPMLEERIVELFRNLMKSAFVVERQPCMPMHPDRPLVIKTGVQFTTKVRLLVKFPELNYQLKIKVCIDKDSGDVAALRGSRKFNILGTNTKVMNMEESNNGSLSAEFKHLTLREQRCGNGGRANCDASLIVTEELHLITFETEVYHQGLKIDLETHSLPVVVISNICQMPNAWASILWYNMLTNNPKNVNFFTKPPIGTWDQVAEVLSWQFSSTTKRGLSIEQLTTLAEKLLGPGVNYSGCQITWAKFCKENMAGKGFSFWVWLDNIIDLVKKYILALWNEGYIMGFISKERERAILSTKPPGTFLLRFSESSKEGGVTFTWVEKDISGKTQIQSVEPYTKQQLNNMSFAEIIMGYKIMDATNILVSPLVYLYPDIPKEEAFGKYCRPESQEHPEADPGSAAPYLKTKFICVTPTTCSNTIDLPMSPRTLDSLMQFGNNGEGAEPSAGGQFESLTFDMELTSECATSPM
Nuclear factor erythroid 2-related factor 2 (Homo sapiens), sequence (Q16236 whole entry, looked up): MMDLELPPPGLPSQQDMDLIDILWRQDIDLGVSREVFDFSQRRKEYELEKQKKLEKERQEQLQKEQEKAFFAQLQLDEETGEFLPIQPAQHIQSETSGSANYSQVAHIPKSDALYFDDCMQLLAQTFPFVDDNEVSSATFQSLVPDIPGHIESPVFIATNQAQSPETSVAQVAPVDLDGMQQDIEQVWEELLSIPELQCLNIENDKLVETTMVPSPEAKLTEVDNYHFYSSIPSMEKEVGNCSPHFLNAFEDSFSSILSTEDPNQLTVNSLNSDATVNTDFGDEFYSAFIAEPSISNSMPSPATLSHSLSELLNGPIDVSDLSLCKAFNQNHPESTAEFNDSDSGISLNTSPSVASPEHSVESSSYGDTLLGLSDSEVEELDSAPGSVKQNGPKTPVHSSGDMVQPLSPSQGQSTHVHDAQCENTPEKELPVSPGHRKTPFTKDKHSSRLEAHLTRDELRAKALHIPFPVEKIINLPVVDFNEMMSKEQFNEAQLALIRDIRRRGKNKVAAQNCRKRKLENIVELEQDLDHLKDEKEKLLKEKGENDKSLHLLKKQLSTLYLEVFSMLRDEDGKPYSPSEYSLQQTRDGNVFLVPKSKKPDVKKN

For `CC1(C(=O)Nc2ccc(O)c(Cl)c2Cl)CCCCC1`, the call in experiment [1], in [2], in [3], in experiment [4], in [5] and in [6] was inactive. Moreover, the outcome in experiment [7] is “inactive”; with TIMP1, TIMP1 (gene 7076), “inactive”; in [8] it was “inactive”; in experiment [9], “inactive”; in experiment [10], “inactive”; in experiment [11], “inactive”. In addition, the molecule was called inactive in [12], in experiment [13], in [14], in experiment [15] and in experiment [16].
One may read the AC50 as the concentration at which the activity in the assay is half-maximal. Regarding `CNc1cnn(-c2cccc(C(F)(F)F)c2)c(=O)c1Cl`, the result in experiment [1], in experiment [3], in [4], in [5], in experiment [6] and in experiment [7] was inactive. Also, the outcome in the experiment with TIMP1, TIMP1 (gene 7076) was “inactive”; in [17], “inactive”; in experiment [8], “inactive”; in experiment [9], “inactive”; in [11], “inactive”; in experiment [12], “inactive”. The call in experiment [13], in experiment [15] and in [16] was inactive. Also, the figures for the AC50 in experiment [2] and in experiment [10] were 9.92 µM (active) and 16.1 µM (active), respectively.
For `CCOP(=S)(OCC)Oc1ccc([N+](=O)[O-])cc1`, the call in experiment [1], in experiment [2], in experiment [3], in experiment [4], in experiment [5] and in experiment [6] was inactive. The outcome was “inactive” in experiment [7]; “inactive” with TIMP1, TIMP1 (gene 7076); “inactive” in [17]; “inactive” in experiment [8]; “inactive” in experiment [9]; “inactive” in experiment [11]. Besides, the molecule was called inactive in experiment [12], in experiment [13], in [14], in [15] and in experiment [16]. Also, the AC50 in experiment [10] was 10.6 µM (active); in [15] it was 89.3 µM (active).
For `CSc1nnc(C(C)(C)C)c(=O)n1N`, the outcome in [1], in [2], in experiment [3], in experiment [4], in experiment [5] and in [6] was inactive. Also, the outcome in experiment [7] was “inactive”; in the experiment with TIMP1, TIMP1 (gene 7076), “inactive”; in experiment [17] it was “inactive”; in [8], “inactive”; in experiment [9], “inactive”; in experiment [11], “inactive”. Moreover, the outcome in experiment [12], in experiment [13], in experiment [15] and in experiment [16] was inactive. Also, in [10], the AC50 was 9.92 µM (active).
